Potency data for 40 molecules are collected here from PubChem BioAssay (NCATS).

SMILES strings stand for the structures. Inconclusive results are not listed. Entries that show only a call come without a potency. The source made the active and inactive calls. Calls follow the shape of the dose curve; as a rule, active = well fitted inhibition curve with a large enough effect; inconclusive = small, poorly fitted or top-dose-only effect; inactive = flat fitted curve, though single readings scatter. Non-standard residues stand in square brackets, D forms with d. Residues, ends and D or L forms follow the SMILES beside them. *: point of attachment. Benzoyl(4-tBu) = CC(C)(C)c1ccc(C(=O)*)cc1; Lys(Et2) = CCN(CC)CCCC[C@H](N)C(=O)O
Potency is read from the fitted curve at half-maximal effect.

This test can be described thus: BET inhibitor-based combinations targeting novel dependencies in MECOM-rearranged (r) AML: AML-194 cell line (AID 2202237; also: nearly all actives have a fitted effect of over 40% in size). To be noted: AML-194 (MECOM-r AML) viability, CellTiter-Glo, 48 h; series mostly up to 46 µM. The text has this: Ecotropic viral insertion site 1 (EVI1) is located on chromosome 3q26.2 as part of the MECOM (MDS and EVI1 complex) locus. Under normal hematopoiesis, EVI1 is a regulator of hematopoietic stem cell maintenance and self-renewal and EVI1 levels decrease as the cells differentiate. In approximately 5-10% of de novo acute myeloid leukemia (AML) EVI1 is aberrantly expressed, including Chromosomal inv(3)(q21;q26.2) or t(3;3)(q21;q26.2) alterations (MECOM-r) that account for about 50% of AML with EVI1 overexpression 31. AMLs with high levels of EVI1 have a poor prognosis and an overall survival time averaging between 10-14 months. EVI1 overexpression confers resistance in leukemia cells, highlighting the need to develop new targeted therapies for EVI1 overexpressing AMLs.
Here, we performed an unbiased chemical drug screening by evaluating the single agent activity of a collection of 2,480 oncology-focused, approved and investigational drugs (NCATS Mechanism Interrogation Plates, MIPE v5.0) against a panel of seven AML cell lines. These included four MECOM-r cell-lines (AML-191, AML-194, UCSD-AML1 and HNT-34) and three non-MECOM-r AMLs (MV4-11, OCI-AML3 and SET-2). Exploiting the mechanistic redundancy built in the library, we identified target-level sensitivities in MECOM-r AML cells and relative activity as compared to other AML subtypes.
A collection of 2480 mechanistically annotated dugs (MIPE v5.0) was used to screen four 3q26.2 rearranged AML cell lines and three non-3q26.2 rearranged AML cell lines. This library purposely exploits redundancy by including multiple inhibitors of key onco-targets, while simultaneously encompassing mechanistic diversity, targeting more than 800 distinct mechanisms of action. Briefly, cells were seeded in 5 uL of growth media using a Multidrop Combi dispenser into 1536 well white polystyrene tissue culture treated plates (Corning) at a density of 500cells/well. For each cell-line, for each of the 2480 drugs in MIPE v5.0 library, an 11-point dose curve was generated via a 1536 pin-tool. Plates were incubated for 48 hr at standard incubator conditions, covered by a stainless steel gasketed lid to prevent evaporation. Cell viability was determined by luminescence based, Cell Titer Glo assay (Promega). In detail, 3 uL of Cell Titer Glo were added to each well and plates were incubated at room temperature for 15 min with a stainless-steel lid in place. Luminescence readings were taken using a Viewlux (PerkinElmer) with a 2 s exposure time per plate. Compound dose-response curves were normalized to DMSO and empty well controls on each plate. Quantitative drug activity data from dose-response curves was determined utilizing area Under the Curve (AUC) and Z-transformed AUC (Z-AUC, a mean-centering transformation applied to each individual cell-line screened).
In the case of `COc1ccc2[nH]c(S(=O)Cc3ncc(C)c(OC)c3C)nc2c1` (stereo not given), the Potency result is “inactive”.
The result for `COc1cc(C)[nH]c(=O)c1CN1CCc2c(Cl)cc([C@H](OC)C3COC3)c(Cl)c2C1=O` reads “inactive”; that for `CCN(CC)CCNC(=O)c1c(C)[nH]c(/C=C2/C(=O)Nc3ccc(-c4csc(-c5ccccc5)n4)cc32)c1C`, 7.42 µM (active); that for `Cc1cc(C)c2c(c1)[C@@H](N(Cc1cc(C(F)(F)F)cc(C(F)(F)F)c1)c1nnn(C)n1)CCCN2CC1CCC(C(=O)O)CC1` (stereo not given in full), “inactive”.
Take `Cc1ccc(NS(=O)(=O)c2ccc3c(c2)C2C=CCC2C(c2ccc(C(=O)O)cc2)N3)cc1C` (stereo not given): the Potency entry is “inactive”.
The value for `c1ccc2[nH]c(-c3cscn3)nc2c1` was 18.6 µM (active); that for `Cc1c(O)cccc1C(=O)NC(CSc1ccccc1)C(O)CN1CC2CCCCC2CC1C(=O)NC(C)(C)C` (stereo not given) was 26.3 µM (active).
The result for `N#Cc1cc2cc(CN3CCC(Nc4ncnc5sc(CC(F)(F)F)cc45)CC3)c(O)cc2n1Cc1cn[nH]c1` reads 26.3 µM (active); that for `CNC(=O)CCc1cc(-c2ccc(-c3ccc(C(F)(F)F)cc3)cc2)n(-c2ccc(N3CCNCC3)cc2)n1`, 7.42 µM (active); that for `C[C@H](O)[C@@H]1C(=O)N2C(C(=O)O)=C(S[C@@H]3CN[C@H](CNS(N)(=O)=O)C3)[C@@H](C)[C@@H]12`, “inactive”.
Regarding `N=C1S/C(=C\c2ccc(-c3ccc4c(c3)C(=O)NC4=O)o2)C(=O)N1c1ccc(Br)cc1`, the Potency entry is “inactive”.
Regarding `CCCc1nc(C)c2c(=O)[nH]c(-c3cc(S(=O)(=O)N4CCN(CC)CC4)ccc3OCC)nn12`, the Potency result is “inactive”.
On to `CCNC(=O)Nc1ccc(Oc2ncnc(N)c2/C=N/OC)cc1Cl`, for which the Potency was 23.5 µM (active).
The value for `Cn1cc(/C=C/C(=O)c2cccc(F)c2)cc1/C=C/C(=O)NO` was 11.8 µM (active); that for `CC(C)(O)CNc1ncc(-c2ccnc(Nc3ccncc3)n2)c(CC2CC2)n1` was 16.6 µM (active); that for `CN(CCOc1ccc(C[C@H](Nc2ccccc2C(=O)c2ccccc2)C(=O)O)cc1)c1ccccn1` was “inactive”.
`NC(=O)c1cccc2c(NC(CN3CCC3)c3ccc(Cl)c(C(F)(F)F)c3)ncnc12` (stereo not given): the Potency was 16.6 µM (active).
The value for `N#CC(c1ccnc(NCCc2cccnc2)n1)c1nc2ccccc2s1` (stereo not given) was 18.6 µM (active).
Regarding `CC(C)(NS(=O)(=O)c1ccc2c(Cl)cnc(N=C(N)N)c2c1)C(=O)O`, the Potency entry is “inactive”.
Turning to `COc1cc([C@@H]2c3cc4c(cc3[C@@H](O[C@@H]3O[C@@H]5CO[C@@H](c6cccs6)O[C@H]5[C@H](O)[C@H]3O)[C@H]3COC(=O)[C@H]23)OCO4)cc(OC)c1O`, the Potency was 0.372 µM (active).
The value for `C#Cc1cccc(Nc2ncnc3cc4c(cc23)OCCOCCOCCO4)c1` was “inactive”; that for `CN1CCN(C2CCC(n3cc(-c4ccc(Oc5ccccc5)cc4)c4c(N)ncnc43)CC2)CC1` (stereo not given) was 8.33 µM (active).
With `COC(=O)[C@@H]1CC2=CC(=O)CC[C@]2(C)[C@@]23O[C@@H]2C[C@@]2(C)[C@@H](CC[C@@]24CCC(=O)O4)[C@H]13`, the Potency result is “inactive”.
The value for `CC(=O)NCCCS(=O)(=O)O` was “inactive”; that for `CC(=O)NCC(=O)N1[C@@H]2CC[C@H]1c1ccc(Nc3ncc(C(F)(F)F)c(NC4CCC4)n3)cc12` was 0.662 µM (active); that for `C[C@H](NC(=O)CCC(F)(F)F)C(=O)N[C@@H]1C(=O)N(CCO)c2ncccc2-c2ccccc21` was “inactive”.
The value for `COc1ccc2c(c1)CC[C@@H]1[C@@H]2CC[C@]2(C)[C@@H](NCCCCCCN3C(=O)C=CC3=O)CC[C@@H]12` was “inactive”.
As for `N#Cc1cccnc1N1CCN(C(=O)c2cccc(Cc3n[nH]c(=O)c4ccccc34)c2)CC1`, the Potency is 0.132 µM (active).
The value for `CC(C)OC(=O)[C@H](C)N[P@](=O)(OC[C@H]1O[C@@H](n2ccc(=O)[nH]c2=O)[C@](C)(F)[C@@H]1O)Oc1ccccc1` was “inactive”.
The result for `CC(=O)O/N=C1\C(=O)N(Cc2cc(Cl)ccc2Cl)c2ccc(Cl)cc21` reads 2.63 µM (active); that for `CCC(C)CNCC(=O)N1CCc2sccc2C1c1cccc(C)n1` (stereo not given), “inactive”; that for `CC[C@@H]1[C@H](F)C(=O)N[C@@H]1COc1nccc2cc(C(N)=O)c(OC)cc12`, 20.9 µM (active).
The value for `CCN(CC)CCCC[C@H](NC(=O)[C@H](CC(C)C)NC(=O)[C@H](C)NC(=O)[C@H](Cc1ccccc1)NC(=O)c1ccc(C(C)(C)C)cc1)C(=O)N[C@@H](CO)C(=O)OC` ({Benzoyl(4-tBu)}-FAL[Lys(Et2)]S-OMe) was “inactive”; that for `Cc1ccc(C(=O)N(CCCN)[C@@H](c2nc3cc(Cl)ccc3c(=O)n2Cc2ccccc2)C(C)C)cc1` was 0.0468 µM (active).
Consider `C=C[C@@H]1CN2CCC1C[C@H]2[C@H](O)c1ccnc2ccc(OC)cc12` (stereo not given in full), for which the Potency entry is “inactive”.
The value for `O=C(CCCCCCC(=O)N/N=C/c1ccc(N(c2ccccc2)c2ccccc2)cc1)NO` was 7.42 µM (active); that for `COc1ccccc1-c1cccc(-c2c(O)c3cc(C#N)c(Cl)cc3[nH]c2=O)c1` was “inactive”.
The result for `CCC(=O)NS(=O)(=O)c1ccc(-c2c(-c3ccccc3)noc2C)cc1` reads “inactive”; that for `CC(C)c1onc(-c2c(Cl)cccc2Cl)c1COc1ccc(/C=C/c2cccc(C(=O)O)c2)c(Cl)c1`, “inactive”.
As for `Nc1nc(Nc2ccc3c(c2)CC[C@@H](N2CCCC2)CC3)nn1-c1cc2c(nn1)-c1ccccc1CCC2`, the Potency is 20.9 µM (active).
